Reference: PubChem BioAssay AID588346 (National Center for Advancing Translational Sciences (NCATS), 2011)
Inconclusive results are not listed. Where a call stands in place of a potency, no number is given. The source made the active and inactive calls. Calls follow the shape of the dose curve; as a rule, active = well fitted curve in the direction sought with a large enough effect; inconclusive = small, poorly fitted or top-dose-only effect, or another doubt; inactive = no such curve, though single readings can be large or run the other way.

Assay: qHTS Assay for Inhibitors of Histone Lysine Methyltransferase G9a: Hit Confirmation in b-rIgG Counterscreen
Settings: AlphaScreen b-rIgG bead counterscreen, signal interference; series mostly up to 55.7 µM
Outline: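 No enzyme or histone peptide present: biotinylated rabbit IgG (1 nM final) preincubated 15 min at room temperature with compounds, then bound by streptavidin donor and anti-rIgG acceptor AlphaScreen beads (20 ug/mL each); read after 15 min dark incubation.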

Row | Structure (SMILES) | Potency
1 | CC1=NN(c2nc3ccccc3[nH]2)C(=O)C1Cc1ccccc1 (configuration not stated) | inactive
2 | COc1ccc(C(=O)/C=C/Sc2nc3ccccc3o2)cc1 | inactive
